High-throughput results: PubChem BioAssay, National Center for Advancing Translational Sciences (NCATS)
Pf growth 48h: Primary qHTS for delayed death inhibitors of the malarial parasite plastid, 48 hour incubation; P. falciparum luciferase growth in erythrocytes, 48 h; 5.9% of 310,000 active; AID 504832, 2011; Potency, µM (top dose mostly 28.7 µM), for inactives: top-dose activity change, negative = inhibition, hits mostly inhibitors; also: potency is read from the fitted curve at half-maximal effect; % is scaled to controls: 0 for no effect and ±100 for the full control effect
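In quantitative HTS format, infected erythrocytes bearing luciferase-reporter parasites were treated for a single generation at 37 C. Luminescence after adding detection reagent served as the growth measure.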
LmPK inh: qHTS Assay for Inhibitors of Leishmania Mexicana Pyruvate Kinase (LmPK); Q27686; purified LmPK, Kinase-Glo ATP luminescence, 1 h; Potency, µM (titrated, usually from 57.5 µM), for inactives: at the top dose activity change, negative = inhibition, most hits filed as inhibitors; 0.37% of 290,000 active; also: potency is read from the fitted curve at half-maximal effect; % is scaled to controls: 0 for no effect and ±100 for the full control effect
Target sequence (Q27686 whole entry, looked up): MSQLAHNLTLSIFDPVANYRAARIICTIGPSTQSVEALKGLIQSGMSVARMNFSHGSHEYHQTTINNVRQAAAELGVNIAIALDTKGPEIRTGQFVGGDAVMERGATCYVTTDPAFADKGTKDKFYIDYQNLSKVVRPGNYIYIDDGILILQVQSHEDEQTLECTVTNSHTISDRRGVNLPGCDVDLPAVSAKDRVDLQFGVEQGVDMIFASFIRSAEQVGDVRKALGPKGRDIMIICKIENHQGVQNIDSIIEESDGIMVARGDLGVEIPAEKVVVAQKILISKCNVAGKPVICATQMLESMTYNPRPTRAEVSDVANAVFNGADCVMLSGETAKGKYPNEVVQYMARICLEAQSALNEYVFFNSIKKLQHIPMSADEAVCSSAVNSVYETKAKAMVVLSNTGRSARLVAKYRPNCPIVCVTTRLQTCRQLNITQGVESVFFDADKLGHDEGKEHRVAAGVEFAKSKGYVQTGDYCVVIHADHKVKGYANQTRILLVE
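Kinase-Glo luminescence read after 1 h RT reaction of 0.1 nM LmPK with 0.5 mM PEP and 0.1 mM ADP. Activity scaled between uninhibited and enzyme-free controls.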
Shiga toxin inh: A qHTS for Small Molecule Inhibitors of Shiga Toxin. Vero cells, Shiga toxin protein synthesis inhibition reporter. inhibition, % at 38.7 µM. 9.2% of 290,000 active. AID 2315, 2010; in the data active = inhibition mostly above about 28%, no sharp cut-off; inactive = mostly below about 43%; also: 0% is about no effect
CHX counter: Cycloheximide Counterscreen for Small Molecule Inhibitors of Shiga Toxin; cell reporter, cycloheximide protein synthesis inhibition counterscreen; max response, %; 12% of 300,000 active; in the data active = max response mostly above about 13%, no sharp cut-off; inactive = mostly below about 14%; also: read at 38.3 µM for the half of the compounds with a filed dose; 0% is about no effect
Pf growth 96h: Primary qHTS for delayed death inhibitors of the malarial parasite plastid, 96 hour incubation; P. falciparum luciferase reporter growth, 96 h; Potency, µM (top dose mostly 28.7 µM), for inactives: at the highest dose activity change, negative = inhibition, hits mostly inhibitors; 6.9% of 320,000 active; AID 504834, 2011; also: potency is read from the fitted curve at half-maximal effect; % is scaled to controls: 0 for no effect and ±100 for the full control effect
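Two parasite generations (96 h, 37 C, 5% CO2) of compound exposure in infected erythrocytes (0.05% parasitemia, 2% hematocrit). Luciferase-reporter P. falciparum; decreased luminescence indicates inhibited growth, aimed at apicoplast-acting delayed death.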
Numbers without * were called inactive; ? = inconclusive; nt = not tested or not shown; [ ] = remark or other dose. The list is not random: actives were taken first. Their share in the collection is about 22%. Unless noted, calls follow the shape of the dose curve; as a rule, active = well fitted inhibition curve with a large enough effect; inconclusive = small, poorly fitted or top-dose-only effect, or another doubt; inactive = no such curve, though single readings can be large or run the other way.

SMILES	Pf growth 48h	LmPK inh	Shiga toxin inh	CHX counter	Pf growth 96h
Fc1ccc(NC(=S)NCCN2CCOCC2)cc1	?	5%	-6	9	15%
COc1ccc(-c2nnc3sc(-c4cccs4)nn23)cc1OC	-9%	3%	-3	1	12µM*
COc1cc(C(=O)Nc2ccc3c(c2)OCCO3)ccc1OC(F)F	14%	?	66*	33*	?
CCC1SC2=NC(C)=C(C(=O)OC)C(c3cccs3)N2C1=O (centres undefined)	5%	7%	-16	-10	31%
O=C(O)[C@@H]1CSCN1	-6%	nt	nt	nt	-15%
CSc1ccccc1NC(=O)C(=O)c1c[nH]c2ccccc12	160%	0%	117*	42*	99%
COc1ccc(C(=O)NC(=S)N2CC(C)OC(C)C2)cc1OC (centres undefined)	-20%	3%	-12	-2	5.2µM*
CCOC(=O)c1csc(NC(=O)c2ccc3c(c2)OCCO3)n1	196%	0%	127*	51*	-6%
COc1ccc(-n2c(C)cc(C(=O)COC(=O)Cn3cnc4ccccc43)c2C)cc1	13µM*	1%	-2	1	48%
CCCCCOC(=O)Nc1nc(=O)n(C2O[C@H](C)[C@@H](O)[C@@H]2O)cc1F (some centres undefined)	-29%	nt	nt	nt	?
O=C(OCc1nnc(-c2ccccc2)o1)c1cccnc1Cl	40%	-5%	26	19*	46%
Nc1ccc(NC(=O)CCN2CCOCC2)cc1	?	-1%	9	0	?
O=C(COc1ccccc1Cc1ccccc1)Nc1cccc(S(=O)(=O)N2CCOCC2)c1	13µM*	nt	nt	nt	4.1µM*
COc1ccc(N(C(C)=O)C2C=CS(=O)(=O)C2)c(OC)c1 (centres undefined)	36%	-7%	28	-1	10µM*
COC(=O)c1ccc(-c2nc(O)c(C)s2)cc1	10%	-3%	28	0	18%
O=[N+]([O-])c1ccc2oc(C(O)c3cccc(Cl)c3)cc2c1 (centres undefined)	?	-3%	-3	-5	?
COC/C=C/C1=CC2=CC(=O)C(C)(OC(=O)c3cnc4ccccc4n3)C(=O)C2=CN1Cc1ccc2c(c1)OCO2 (centres undefined)	nt	-2%[11.5 µM]	nt	nt	nt
O=C(OCc1nnc(-c2ccccc2)o1)c1cc(Cl)ccc1[N+](=O)[O-]	0%	-4%	57	31*	38%
Cc1ccc(S(=O)(=O)Nc2nc3ccccc3nc2NCc2ccco2)cc1	118%	3%	74*	59*	nt
COc1ccc(N(C(=O)CCl)C(C)(C(=O)Nc2c(C)cccc2C)c2ccccn2)cc1 (centres undefined)	4.7µM*	13%	-1	-1	?
CN(CC(=O)Nc1ccc(F)cc1)C(=O)CN1C(=O)c2ccccc2C1=O	6%	nt	nt	nt	?
CCOC(=O)C1CCCN(C(=O)c2cc(S(=O)(=O)N3CCCCC3)ccc2C)C1 (centres undefined)	8.3µM*	4%	10	-1	?
NS(=O)(=O)c1ccc(-n2nncc2-c2ccco2)cc1	10%	0%	-4	-4	29%
CC(=O)C1=C(C)NC(SCC(=O)Nc2nccs2)=C(C#N)C1c1ccccc1Cl (centres undefined)	?	1%	-3	0	?
O=C(Nn1cnnc1)c1ccccc1Cl	3%	4%	-19	-3	8.3µM*
SMILES	Pf growth 48h	LmPK inh	Shiga toxin inh	CHX counter	Pf growth 96h
CCOc1ccc(CCNC(=O)CCCn2nc(C)c3c(C)n(-c4ccccc4)nc3c2=O)cc1	-10%	1%	14	1	13µM*
CC(C)Oc1cccc(C(=O)NC(=S)Nc2ccc(N3CCN(C)CC3)cc2)c1	13µM*	3%	40	26*	12µM*
Cc1ccc(S(=O)(=O)Nc2cccc(C(=O)N3CCCC3)c2)cc1F	-5%	nt	nt	nt	20%
CN1C(C(=O)N2CCc3ccccc3C2)=CC(c2ccc(F)cc2)=NS1(=O)=O	-7%	-1%	-1	0	64%
COCCN(C(=O)c1ccco1)c1nnc(-c2ccc(F)cc2)s1	46%	-3%	44	23*	284%
COc1cccc(C2CC(c3ccc(NS(C)(=O)=O)cc3)=NN2C(=O)c2ccccc2)c1OC (centres undefined)	?	0%[11.5 µM]	134*	51*	-76%
O=C(NC(NC(=O)c1ccccc1)C(=O)c1ccccc1)c1ccccc1	-19%	3%	12	-8	2.3µM*
O=C(O)c1ccccc1/C=N/N1CCN(C2c3ccccc3-c3ccccc32)CC1	?	10%	-7	-3	-26%[1.15 µM]
CC(NC(=O)C1CCN(C(=O)c2ccc(F)cc2)CC1)c1ccc(-n2ccnc2)cc1 (centres undefined)	-24%	nt	nt	nt	?
O=C(Nc1nccs1)c1cc(-c2ccccc2)nc2ccccc12	2.6µM*	0%	-4	-4	3.3µM*
CCOc1ccc2nc(C)cc(Nc3ccc(N4CCOCC4)cc3)c2c1	2.1µM*	0%	-21	-4	2.6µM*
Clc1ccc(CO/N=C2\CCCc3nonc32)cc1	6%	0%	22	27*	-10%
CC1CCCN(S(=O)(=O)c2ccc(C(=O)NC(C)c3ccccc3)cc2)C1 (centres undefined)	?	nt	nt	nt	2%
CCOC(=O)c1c(C)[nH]c(C)c1C(=O)CSc1nc2ccccc2c(=O)n1-c1ccc(Cl)cc1	?	0%	-3	-2	9.3µM*
COC(=O)c1ccc(CN2CCc3ccccc32)cc1	-12%	-2%	7	3	0%
Cc1ccccc1C(=O)Oc1cc(N)n(S(=O)(=O)c2ccccc2)n1	6%	10%	25	-2	?
